# Laboratory results published in publication PMC7862700, “An all-to-all approach to the identification of sequence-specific readers for epigenetic DNA modifications on cytosine”.
# Tests used:
# Assay in all cases: DAPPL (digital affinity profiling via proximity ligation, sequencing); 10 mM Tris-HCl pH 7.5, 50 mM NaCl, 1 mM DTT, 4% glycerol, room temperature, 30 min; GST-TFs on glutathione beads, 16-mer random dsDNA library, 0.1% formaldehyde crosslink after washing; high values mean tight binding
# Settings in all cases: protein: recombinant; tags: N-terminal GST; dsDNA, one strand shown
# FEV = molecular target: T1, FEV (Homo sapiens, UniProt Q99581 1-238)
# T1 sequence: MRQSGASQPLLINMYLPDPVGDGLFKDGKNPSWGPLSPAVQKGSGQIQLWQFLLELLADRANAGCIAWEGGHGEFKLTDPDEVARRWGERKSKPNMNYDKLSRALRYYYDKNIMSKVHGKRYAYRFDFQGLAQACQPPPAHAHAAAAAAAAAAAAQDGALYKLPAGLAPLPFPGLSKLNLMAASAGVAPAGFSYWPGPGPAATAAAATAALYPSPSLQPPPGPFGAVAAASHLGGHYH
# How it was run: (§1)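 GST fusions of human transcription factors were expressed in yeast and captured with glutathione beads. Once given DNA barcodes and pooled alongside a tag-only sample, they were incubated for 30 min at room temperature with 200 nmole of a random double-stranded 16-mer DNA library in Tris/NaCl/DTT/glycerol buffer, then washed, crosslinked (0.1% formaldehyde), proximity-ligated, PCR-amplified and sequenced on an Illumina NextSeq500. The binding signal of each hexamer is its read frequency for a factor divided by its frequency for the tag-only sample.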
# ETV5 = ETV5 (Homo sapiens, UniProt P41161 1-510)
# Sequence of ETV5 (P41161 whole entry): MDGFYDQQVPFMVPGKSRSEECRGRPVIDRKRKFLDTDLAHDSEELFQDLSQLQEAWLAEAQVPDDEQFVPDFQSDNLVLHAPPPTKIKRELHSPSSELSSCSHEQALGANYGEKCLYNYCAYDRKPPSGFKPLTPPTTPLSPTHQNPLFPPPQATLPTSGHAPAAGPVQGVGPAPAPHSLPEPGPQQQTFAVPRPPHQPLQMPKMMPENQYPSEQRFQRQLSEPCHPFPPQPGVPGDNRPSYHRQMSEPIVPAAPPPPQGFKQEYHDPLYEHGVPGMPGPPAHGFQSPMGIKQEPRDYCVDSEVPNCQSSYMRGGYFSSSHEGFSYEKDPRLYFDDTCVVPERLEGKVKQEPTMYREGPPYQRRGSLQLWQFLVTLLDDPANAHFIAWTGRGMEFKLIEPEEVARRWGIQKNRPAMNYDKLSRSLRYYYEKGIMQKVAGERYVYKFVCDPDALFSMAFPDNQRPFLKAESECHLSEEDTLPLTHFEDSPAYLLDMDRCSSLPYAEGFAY
# How it was run: as §1
# SPIC = molecular target: T2, SPIC (Homo sapiens, UniProt Q8N5J4 1-248)
# T2 sequence: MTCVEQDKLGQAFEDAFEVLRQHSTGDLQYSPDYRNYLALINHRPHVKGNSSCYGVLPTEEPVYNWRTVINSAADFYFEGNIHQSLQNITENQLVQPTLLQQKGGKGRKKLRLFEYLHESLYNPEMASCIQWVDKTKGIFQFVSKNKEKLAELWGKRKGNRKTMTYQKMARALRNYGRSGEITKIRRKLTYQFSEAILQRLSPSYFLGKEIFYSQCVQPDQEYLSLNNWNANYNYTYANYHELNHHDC
# How it was run: as §1
# ELF4 = ELF4 (Homo sapiens, UniProt Q99607 1-663)
# Sequence of ELF4 (Q99607 whole entry): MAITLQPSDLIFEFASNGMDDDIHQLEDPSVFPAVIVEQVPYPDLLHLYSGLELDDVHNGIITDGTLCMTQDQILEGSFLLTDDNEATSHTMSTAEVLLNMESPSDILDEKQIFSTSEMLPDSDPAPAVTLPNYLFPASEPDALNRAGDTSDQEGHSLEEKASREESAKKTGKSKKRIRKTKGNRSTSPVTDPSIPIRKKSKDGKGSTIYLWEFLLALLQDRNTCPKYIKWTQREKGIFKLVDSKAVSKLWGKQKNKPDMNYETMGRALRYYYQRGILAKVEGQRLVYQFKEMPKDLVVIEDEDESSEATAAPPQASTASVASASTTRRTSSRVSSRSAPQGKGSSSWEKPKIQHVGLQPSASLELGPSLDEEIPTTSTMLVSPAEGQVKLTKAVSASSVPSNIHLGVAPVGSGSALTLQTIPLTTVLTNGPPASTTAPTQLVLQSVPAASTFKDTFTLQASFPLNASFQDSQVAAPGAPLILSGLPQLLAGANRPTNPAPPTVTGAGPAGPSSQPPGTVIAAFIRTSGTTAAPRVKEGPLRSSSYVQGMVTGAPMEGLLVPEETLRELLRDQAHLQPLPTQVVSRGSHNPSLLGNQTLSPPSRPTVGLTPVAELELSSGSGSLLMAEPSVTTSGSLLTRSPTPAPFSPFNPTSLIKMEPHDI
# How it was run: as §1
# ELK4 = molecular target: T3, ELK4 (Homo sapiens, UniProt P28324-2 1-405)
# T3 sequence: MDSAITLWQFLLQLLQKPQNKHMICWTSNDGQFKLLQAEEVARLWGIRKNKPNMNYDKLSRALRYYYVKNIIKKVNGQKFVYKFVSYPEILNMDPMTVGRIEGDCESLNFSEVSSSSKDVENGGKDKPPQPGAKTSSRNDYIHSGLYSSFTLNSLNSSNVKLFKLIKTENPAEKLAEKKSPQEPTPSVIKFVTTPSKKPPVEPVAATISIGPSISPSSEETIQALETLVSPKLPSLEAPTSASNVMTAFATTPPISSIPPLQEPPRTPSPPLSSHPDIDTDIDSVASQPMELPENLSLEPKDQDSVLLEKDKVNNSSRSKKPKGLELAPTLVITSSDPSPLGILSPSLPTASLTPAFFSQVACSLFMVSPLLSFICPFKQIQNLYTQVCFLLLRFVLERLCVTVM
# How it was run: as §1
# ETV2 = molecular target: T4, ETV2 (Homo sapiens, UniProt O00321 1-342)
# T4 sequence: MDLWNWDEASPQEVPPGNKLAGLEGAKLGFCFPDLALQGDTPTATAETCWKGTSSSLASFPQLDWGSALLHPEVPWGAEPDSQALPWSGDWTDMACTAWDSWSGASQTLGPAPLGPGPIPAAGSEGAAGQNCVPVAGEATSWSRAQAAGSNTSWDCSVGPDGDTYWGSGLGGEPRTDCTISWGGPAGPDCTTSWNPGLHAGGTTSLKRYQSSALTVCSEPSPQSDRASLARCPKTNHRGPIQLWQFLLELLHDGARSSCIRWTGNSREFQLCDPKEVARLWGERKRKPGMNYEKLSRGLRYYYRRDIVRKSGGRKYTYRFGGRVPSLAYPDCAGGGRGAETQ
# How it was run: as §1
# ELF3 = molecular target: T5, ELF3 (Homo sapiens, UniProt P78545 1-371)
# T5 sequence: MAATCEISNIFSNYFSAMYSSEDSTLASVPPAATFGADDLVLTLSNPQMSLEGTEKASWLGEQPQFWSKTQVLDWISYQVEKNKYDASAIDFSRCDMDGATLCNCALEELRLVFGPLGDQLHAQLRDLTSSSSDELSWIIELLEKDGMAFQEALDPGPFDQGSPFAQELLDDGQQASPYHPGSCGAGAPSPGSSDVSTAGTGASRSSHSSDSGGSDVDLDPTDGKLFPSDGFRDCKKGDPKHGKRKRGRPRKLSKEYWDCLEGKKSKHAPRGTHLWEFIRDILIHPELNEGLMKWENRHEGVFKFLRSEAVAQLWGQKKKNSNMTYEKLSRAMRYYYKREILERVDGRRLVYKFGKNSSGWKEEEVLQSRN
# How it was run: as §1
# ETV1 = ETV1 (Homo sapiens, UniProt P50549 1-477)
# Sequence of ETV1 (P50549 whole entry): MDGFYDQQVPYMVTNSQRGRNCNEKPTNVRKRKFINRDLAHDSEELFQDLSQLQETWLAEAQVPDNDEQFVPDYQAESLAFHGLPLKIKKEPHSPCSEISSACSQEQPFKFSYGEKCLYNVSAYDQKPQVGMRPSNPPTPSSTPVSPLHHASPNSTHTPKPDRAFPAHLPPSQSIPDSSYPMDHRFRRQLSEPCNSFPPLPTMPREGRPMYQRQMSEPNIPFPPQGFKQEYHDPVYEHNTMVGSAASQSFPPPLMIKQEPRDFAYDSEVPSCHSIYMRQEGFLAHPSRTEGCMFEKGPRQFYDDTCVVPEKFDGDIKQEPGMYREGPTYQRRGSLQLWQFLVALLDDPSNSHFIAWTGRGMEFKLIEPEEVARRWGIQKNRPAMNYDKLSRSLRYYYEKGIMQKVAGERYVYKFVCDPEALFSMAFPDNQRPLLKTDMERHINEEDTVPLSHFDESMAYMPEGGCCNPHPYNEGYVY
# How it was run: as §1
# ERF = molecular target: T6, ERF (Homo sapiens, UniProt P50548 1-548)
# T6 sequence: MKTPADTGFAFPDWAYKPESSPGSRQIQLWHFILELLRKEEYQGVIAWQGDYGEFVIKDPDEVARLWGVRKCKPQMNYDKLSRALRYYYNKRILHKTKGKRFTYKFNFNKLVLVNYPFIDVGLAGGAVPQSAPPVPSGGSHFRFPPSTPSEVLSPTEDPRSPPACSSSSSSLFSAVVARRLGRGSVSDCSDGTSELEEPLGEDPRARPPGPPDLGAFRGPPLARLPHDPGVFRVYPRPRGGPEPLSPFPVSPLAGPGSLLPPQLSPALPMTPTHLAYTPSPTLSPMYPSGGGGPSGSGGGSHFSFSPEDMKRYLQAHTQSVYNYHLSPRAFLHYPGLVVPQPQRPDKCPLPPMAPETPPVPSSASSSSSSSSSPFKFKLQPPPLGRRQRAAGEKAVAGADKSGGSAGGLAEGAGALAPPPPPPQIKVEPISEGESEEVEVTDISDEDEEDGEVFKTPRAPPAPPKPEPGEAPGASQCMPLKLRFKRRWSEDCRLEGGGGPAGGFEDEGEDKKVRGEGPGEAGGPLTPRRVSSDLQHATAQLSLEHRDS
# How it was run: as §1
# ETV3L = molecular target: T7, ETV3L (Homo sapiens, UniProt Q6ZN32 1-361)
# T7 sequence: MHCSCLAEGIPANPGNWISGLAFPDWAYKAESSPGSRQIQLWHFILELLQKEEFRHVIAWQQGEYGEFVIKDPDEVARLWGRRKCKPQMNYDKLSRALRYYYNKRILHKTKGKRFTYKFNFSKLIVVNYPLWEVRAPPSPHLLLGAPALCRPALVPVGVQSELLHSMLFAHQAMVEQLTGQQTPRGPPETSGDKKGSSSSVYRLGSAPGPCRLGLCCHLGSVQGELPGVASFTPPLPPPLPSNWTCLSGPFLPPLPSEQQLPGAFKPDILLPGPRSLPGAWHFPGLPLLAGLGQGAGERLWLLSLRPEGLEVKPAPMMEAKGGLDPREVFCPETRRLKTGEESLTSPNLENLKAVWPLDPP
# How it was run: as §1
# ETS2 = molecular target: T8, ETS2 (Homo sapiens, UniProt P15036 1-469)
# T8 sequence: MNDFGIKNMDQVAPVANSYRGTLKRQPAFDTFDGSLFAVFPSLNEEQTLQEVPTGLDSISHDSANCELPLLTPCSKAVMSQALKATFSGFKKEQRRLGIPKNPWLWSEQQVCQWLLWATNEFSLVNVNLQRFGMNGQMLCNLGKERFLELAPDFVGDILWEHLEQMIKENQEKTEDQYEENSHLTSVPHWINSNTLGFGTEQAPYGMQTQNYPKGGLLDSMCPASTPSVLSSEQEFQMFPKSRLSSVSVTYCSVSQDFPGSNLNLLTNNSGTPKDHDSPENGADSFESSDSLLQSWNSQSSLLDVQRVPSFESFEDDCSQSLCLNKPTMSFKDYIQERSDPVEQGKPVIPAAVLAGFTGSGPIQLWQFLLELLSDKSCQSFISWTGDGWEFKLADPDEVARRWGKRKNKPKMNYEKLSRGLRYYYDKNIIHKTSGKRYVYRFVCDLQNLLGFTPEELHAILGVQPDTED
# How it was run: as §1
# SPDEF = molecular target: T9, SPDEF (Homo sapiens, UniProt O95238 1-335)
# T9 sequence: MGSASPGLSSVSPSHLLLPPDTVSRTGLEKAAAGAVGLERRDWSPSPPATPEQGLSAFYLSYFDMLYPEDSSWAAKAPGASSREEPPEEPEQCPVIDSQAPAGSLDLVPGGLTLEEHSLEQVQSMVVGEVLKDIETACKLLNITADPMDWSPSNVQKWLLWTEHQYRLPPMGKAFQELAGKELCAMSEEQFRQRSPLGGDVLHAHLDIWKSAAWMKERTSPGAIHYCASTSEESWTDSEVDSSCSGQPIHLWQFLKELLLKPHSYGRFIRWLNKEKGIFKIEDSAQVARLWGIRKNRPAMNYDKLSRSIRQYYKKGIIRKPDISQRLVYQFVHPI
# How it was run: as §1
# ETV7 = molecular target: T10, ETV7 (Homo sapiens, UniProt Q9Y603 1-341)
# T10 sequence: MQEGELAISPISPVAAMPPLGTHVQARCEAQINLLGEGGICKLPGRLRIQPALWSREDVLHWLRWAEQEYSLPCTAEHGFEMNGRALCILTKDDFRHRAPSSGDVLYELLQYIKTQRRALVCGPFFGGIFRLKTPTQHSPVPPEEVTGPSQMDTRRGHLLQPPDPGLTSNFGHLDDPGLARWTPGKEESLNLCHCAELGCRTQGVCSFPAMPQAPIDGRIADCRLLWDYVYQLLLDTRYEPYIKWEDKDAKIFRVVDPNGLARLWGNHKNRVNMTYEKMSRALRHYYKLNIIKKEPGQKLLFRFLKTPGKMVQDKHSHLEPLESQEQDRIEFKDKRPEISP
# How it was run: as §1
# ELF5 = molecular target: T11, ELF5 (Homo sapiens, UniProt Q9UKW6-2 1-255)
# T11 sequence: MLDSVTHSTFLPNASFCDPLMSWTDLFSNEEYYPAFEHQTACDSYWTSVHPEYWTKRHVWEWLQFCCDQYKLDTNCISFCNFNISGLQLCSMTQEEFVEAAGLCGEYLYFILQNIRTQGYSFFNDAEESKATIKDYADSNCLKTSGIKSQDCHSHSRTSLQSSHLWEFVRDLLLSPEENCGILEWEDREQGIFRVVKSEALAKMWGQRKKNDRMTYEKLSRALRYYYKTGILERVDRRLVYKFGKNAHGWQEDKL
# How it was run: as §1
# ETV3 = molecular target: T12, ETV3 (Homo sapiens, UniProt P41162-2 1-143)
# T12 sequence: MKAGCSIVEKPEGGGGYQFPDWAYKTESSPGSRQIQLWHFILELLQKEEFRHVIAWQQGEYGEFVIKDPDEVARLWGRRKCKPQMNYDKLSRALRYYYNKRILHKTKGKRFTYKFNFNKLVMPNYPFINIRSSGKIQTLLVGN
# How it was run: as §1
# ETV6 = ETV6 (Homo sapiens, UniProt P41212 1-452)
# Sequence of ETV6 (P41212 whole entry): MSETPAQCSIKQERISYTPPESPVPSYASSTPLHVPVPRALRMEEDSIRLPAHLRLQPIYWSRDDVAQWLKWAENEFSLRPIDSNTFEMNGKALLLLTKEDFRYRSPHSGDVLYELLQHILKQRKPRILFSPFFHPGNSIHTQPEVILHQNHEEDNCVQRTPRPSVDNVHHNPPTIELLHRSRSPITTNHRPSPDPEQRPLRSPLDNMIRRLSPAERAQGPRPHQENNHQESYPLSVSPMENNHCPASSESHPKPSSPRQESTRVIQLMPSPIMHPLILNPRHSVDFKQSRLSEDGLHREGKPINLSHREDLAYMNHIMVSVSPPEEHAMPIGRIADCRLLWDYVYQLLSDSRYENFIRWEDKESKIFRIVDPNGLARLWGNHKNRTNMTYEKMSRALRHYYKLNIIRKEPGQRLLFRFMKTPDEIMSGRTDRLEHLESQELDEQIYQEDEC
# How it was run: as §1
sequence,measurement,setting,value
AAGTGC,binding signal,FEV,"1.32 fold enrichment (6-mer frequency, TF over GST control)"
same,binding signal,ETV5,"1.33 fold enrichment (6-mer frequency, TF over GST control)"
same,binding signal,SPIC,"1.5 fold enrichment (6-mer frequency, TF over GST control)"
same,binding signal,ELF4,"1.29 fold enrichment (6-mer frequency, TF over GST control)"
same,binding signal,ELK4,"1.21 fold enrichment (6-mer frequency, TF over GST control)"
same,binding signal,ETV2,"1.35 fold enrichment (6-mer frequency, TF over GST control)"
same,binding signal,ELF3,"1.33 fold enrichment (6-mer frequency, TF over GST control)"
same,binding signal,ETV1,"1.25 fold enrichment (6-mer frequency, TF over GST control)"
same,binding signal,ERF,"1.22 fold enrichment (6-mer frequency, TF over GST control)"
same,binding signal,ETV3L,"1.2 fold enrichment (6-mer frequency, TF over GST control)"
same,binding signal,ETS2,"1.23 fold enrichment (6-mer frequency, TF over GST control)"
same,binding signal,SPDEF,"1.26 fold enrichment (6-mer frequency, TF over GST control)"
same,binding signal,ETV7,"1.32 fold enrichment (6-mer frequency, TF over GST control)"
same,binding signal,ELF5,"1.29 fold enrichment (6-mer frequency, TF over GST control)"
same,binding signal,ETV3,"1.39 fold enrichment (6-mer frequency, TF over GST control)"
same,binding signal,ETV6,"1.36 fold enrichment (6-mer frequency, TF over GST control)"
